MCF10A rerep: induces DNA re-replication in MCF 10a normal breast cells; MCF 10A DNA re-replication, Hoechst nuclear intensity, 48 h; AID 624296; 2.9% of 350,000 active; Potency, µM (highest dose often 46.1 µM), usual class: activators; further: nearly all actives have a fitted effect of over 50% in size
SW480 rerep: inducers of DNA re-replication in SW480 colon cancer cells | AID 624297 | 1.8% of 340,000 active | Potency, µM (series often up to 46.1 µM), actives largely listed as activators | SW480 DNA re-replication, Hoechst DNA content imaging, 48 h; further: nearly all actives have a fitted effect of over 55% in size
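Image-based DNA-content assay: after two days of treatment, nuclei were labelled with the DNA dye Hoechst and imaged, and hits were compounds raising the count of nuclei showing high fluorescence intensity.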
ELG1 repair inh: ELG1-dependent DNA repair inhibition; HEK293T ELG1-luciferase reporter, luminescence, 16 h; DNA damage induced by 5-fluorouridine; Potency, µM (highest dose often 46.1 µM), most hits filed as inhibitors; 2.3% of 330,000 active; further: nearly all actives have a fitted effect of over 55% in size
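Cells (2,000 per well) received 5-fluorouridine plus test compound or DMSO and were incubated 16 hr at 37 °C, 5% CO2. Luciferase activity was read by luminescence 30 min after ONE-Glo addition; signal suppression marked inhibition of damage-induced ELG1 function.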
KB-V1 cytotox: KB-V1 MDR subline cytotoxicity; 3.4% of 400,000 active; Potency, µM (doses to about 46.1 µM), actives largely listed as cytotoxic; KB-V1 MDR cells viability, CellTiter-Glo, 72 h; AID 1347076; further: nearly all actives have a fitted effect of over 60% in size
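Compound-treated KB-V1 multidrug-resistant cells, 72 h, 37 degrees C; viability by CellTiter-Glo. Fitted qHTS curves give the values.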
KB-3-1 tox: KB-3-1 parental cell cytotoxicity. Potency, µM (highest dose often 46.1 µM), usual class: cytotoxic. 1.4% of 400,000 active. KB-3-1 viability, CellTiter-Glo ATP luminescence, 72 h; further: nearly all actives have a fitted effect of over 60% in size
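Cytotoxicity in the drug-sensitive parental line KB-3-1 was scored as loss of CellTiter-Glo luminescence following 72 h incubation with compound. Values come from curve fitting of normalized concentration-response data.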
A number is an active result; i = inactive; ? = inconclusive; nt = no result given; ! = a repeat was not active; [ ] = remark or other dose. Only some compounds are listed: those with a hit (about 8.1% of all), similar ones and a draw of the others. The call rests on the fitted dose curve; in most records, active means well fitted curve in the direction sought with a large enough effect; inconclusive means small, poorly fitted or top-dose-only effect, or another doubt; inactive means no such curve, though single readings can be large; an effect the other way counts as inactive or inconclusive.

SMILES | MCF10A rerep | SW480 rerep | ELG1 repair inh | KB-V1 cytotox | KB-3-1 tox
COc1ccc(C(=O)CCc2ccc(OC)c(OC)c2)cc1 | i | i | nt | i | ?
CCCCNc1c(-c2ccc(OC)c(SC3CCCCC3)c2)nc2ccc(C)cn12 | 7.3µM | i | ? | ? | ?
CCOc1ccc(OCc2ccc(C(=O)NN=Cc3ccc[nH]3)cc2)cc1 | ? | i | ? | i | 2.31µM
CCc1ccc2nc(NC(=O)c3ccc(N4C(=O)CCC4=O)cc3)sc2c1 | i | i | ? | i | i
Cc1cccc(NC(=O)c2ccc(-n3ccnc3)nc2)c1 | i | i | i | i | i
Cc1ccc(C(=O)c2c3ccc(C(F)(F)F)cc3[n+]([O-])n2CCCN)cc1 | i | i | ? | i | i
Cc1cc(NC(=O)CN(C)S(=O)(=O)c2ccc3c(c2)CCCC(=O)N3)ccc1Br | nt | nt | nt | 16µM | ?
Cc1ccc(C)c(N2CCN(C(=O)CN(C)S(=O)(=O)c3ccc4c(c3)CCC(=O)N4)CC2)c1 | i | i | 23µM | i | i
C=CC(=O)NCCCc1cc(C(C)(C)C)c(O)c(C(C)(C)C)c1 | i | i | i | ? | i
CCOC(=O)c1c(NC(=O)/C=C/C(=O)O)sc(C)c1-c1ccc(Cl)cc1 | 2.9µM | i | i | i | ?
Cc1nn(C)c(Oc2cccc(Cl)c2)c1C(=O)Nc1ccc(F)cc1F | i | i | i | 18µM | i
CCC(C)NC(=O)C(=O)Nc1c2c(nn1-c1ccccc1)CS(=O)(=O)C2 (stereo not given) | nt | nt | nt | i | i
Cc1cc(C(=O)CCl)c(C)n1CCc1ccc(F)cc1 | ? | i | i | ? | ?
CCCCn1c(N)c(N(CC)C(=O)c2ccc(-c3ccc(Cl)cc3)o2)c(=O)[nH]c1=O | i | i | i | ? | i
OCC#CCSc1nnc(-c2ccccc2Br)o1 | 12µM | ? | ? | i | i
CCC(Sc1nc2sc(C(=O)OC)c(C)c2c(=O)n1N)C(=O)N(CC)CC (stereo not given) | i | i | i | 3.66µM | i
CCN(CC)c1ccc2c(c1)OC(N)=C(C#N)C2c1cccnc1 (stereo not given) | ? | 0.184µM | i | 0.291µM | 0.0411µM
Cc1ccc(NC(=O)c2cc(S(=O)(=O)NCCC3=CCCCC3)ccc2F)cc1F | ? | ? | ? | 10.3µM! | 10.3µM!
C=C(C)COc1ccc(-c2[nH]ncc2-c2ccc(OC)cc2)c(O)c1 | ? | i | ? | i | i
O=C(NCCCNc1ccc(C(F)(F)F)cc1[N+](=O)[O-])c1ccc(F)cc1 | i | nt | i | ? | i
Cc1nn(C)c(C)c1CNC(=O)c1cc2n(n1)C(C(F)(F)F)CC(c1cccs1)N2 (stereo not given) | i | i | i | ? | i
O=C1c2ccccc2-c2c1c1ccccc1c(=O)n2CCO | ? | i | nt | 18µM | i
CN=C1SC(CC(=O)Nc2sc3c(c2C#N)CCCC3)C(=O)N1C (stereo not given) | i | i[9.22 µM] | ? | i | i
O=[N+]([O-])c1ccccc1CN1CCN(Cc2c[nH]c3ccccc23)CC1 | i | i | ? | ? | ?
Cc1n[nH]c(=S)n1/N=C/c1ccccc1OCc1ccc(Cl)cc1 | i | ? | ? | 11.6µM | ?
SMILES | MCF10A rerep | SW480 rerep | ELG1 repair inh | KB-V1 cytotox | KB-3-1 tox
CC[C@@H]1C=C(C(=O)O)[C@H](c2ccc(C#N)cc2)N1S(=O)(=O)c1ccc(C)cc1 | i | i | i | i | i
O=C1C(=Cc2cccn2-c2ccccc2)C(=O)c2ccccc21 | i | 18µM | ? | i | i
COCCCNc1nc2c(-c3cccc(C)c3)nnn2c2ccccc12 | 13µM | i | i | i | i
Cc1ccc(-c2nc(CSc3nc4ccccc4c(=O)n3C)cs2)cc1 | ? | i | ? | 11.6µM | ?
C=CS(=O)(=O)N(Cc1ccccc1)[C@H](CO)CC(C)C | i | i | nt | i | ?
Nc1ccccc1SC(CC(=O)c1ccccc1)c1ccc([N+](=O)[O-])cc1 (stereo not given) | nt | nt | nt | i | 21µM
Nc1cc2c3ccccc3ccc2c2ccccc12 | ? | 21µM | nt | i | ?
COc1ccc(NS(=O)(=O)c2ccc(N3CCOCC3)c(N)c2)cc1 | i | i | ? | 18µM | ?
COc1ccc(C(=O)Nc2cccc(C(=O)N3CCCC3)c2)cc1 | i | i | ? | 20.6µM | i
Cc1ccc(N2C(=O)CSC23C(=O)N(Cc2ccccc2F)c2ccccc23)cc1F (stereo not given) | nt | nt | nt | 10µM | ?
CCOC(=O)C[C@H]1c2ccccc2S(=O)(=O)N1Cc1ccc(Cl)cc1 | i | i | nt | 16µM! | ?
Cc1ccc(-n2nnc3c(=O)n(CC(=O)NCC4CCCO4)cnc32)cc1 (stereo not given) | i | i | i | i | i
CCOC(=O)C[C@H]1c2cc(C(F)(F)F)ccc2S(=O)(=O)N1Cc1ccccc1 | i | i | nt | 10µM! | i
C[C@H]1O[C@@H](n2cc(F)c(=O)[nH]c2=O)[C@H](O)[C@@H]1O | i | i | i | i | i
Cc1ccc(C)c(SCc2noc(C(=O)NC(C)C)c2C(=O)O)c1 | ? | i | i | i | i
CCCC[n+]1ccn(-c2nc3ccccc3nc2[N-]S(=O)(=O)c2ccccc2)c1 | ? | ? | i | i | i
Cc1cccc(N=C2NC(=O)/C(=C/c3cccn3C)S2)c1C | ? | i | ? | ? | i
O=C(NCCC1CCCCN1S(=O)(=O)c1cccs1)C(=O)Nc1ccccc1 (stereo not given) | ? | i | i | i | i
Cc1ccc(-n2c(SCC(=O)N3CC(=O)Nc4ccccc43)nc3ccccc3c2=O)cc1 | i | i | 18µM | 18µM | ?
COc1cc(S(=O)(=O)Nc2ccc(C)cc2)ccc1NC(=O)c1ccncc1 | i | i | ? | ? | i
O=C(NNc1c([N+](=O)[O-])cc(C(F)(F)F)cc1[N+](=O)[O-])c1ccco1 | i | i | 18µM | i | i
COc1cccc(-c2nnc(NC(C)=O)o2)c1 | i | i | ? | i | i
COc1cc2cc(-c3ccc(OC)c(OC)c3C)nc(N)c2cc1OC | 1.64µM | 1.64µM | nt | 6.51µM | ?
COc1ccc(CCc2nnc(NS(C)(=O)=O)s2)cc1 | i | i | i | i | i
CN(NC(=O)c1c(Cl)cccc1Cl)c1cccc(Cl)n1 | i | i | i | i | i
COc1ccccc1C(=O)N1CCN(c2cccc(C(F)(F)F)c2)CC1 | 11.2µM | 23.1µM | ? | 2.91µM | 5.17µM
O=C(Cc1ccc(Cl)cc1)N/N=C/c1cccs1 | i | i | i | ? | i
COc1cccc(N/C=C/C(=O)c2ccc(C)cc2)c1 | i | i | ? | i | i
COc1ccccc1/C=C/C1(C(=O)NC2CCCC2)CC(=O)N1c1ccccc1 (stereo not given) | 9.2µM | 7.3µM | i | 3.7µM | 3.7µM
CCOc1ccc(S(=O)(=O)N(CC(=O)N/N=C/c2cccs2)c2ccc(C)cc2)cc1 | i | i | i | 23µM | i

Screening data: PubChem, National Center for Advancing Translational Sciences (NCATS)
